Assay outcomes from PubChem BioAssay.
An excerpt weighted towards active compounds, which were near 6% of everything screened.
Sfp PPTase inh: blocks B. subtilis Sfp PPTase activity. Q9F4F7. Biochemical Sfp PPTase activity, qHTS. Potency, µM, inactives show largest response in the series, negative = inhibition, usual class: inhibitors. 310,000 compounds, 3.5% hits. AID 1490;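 also: the enzyme is Sfp with the accession as filed and its product quenches rhodamine fluorescence; 0% = enzyme reaction without inhibitor and -100% = no enzyme wells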
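Fluorescence-quenching assay with 15 nM Sfp, 5 uM rhodamine-CoA and 12.5 uM BHQ-2-labelled ybbR peptide in pH 7.6 Hepes/MgCl2 buffer. Enzyme was pre-incubated with compound for 15 min at room temperature. Rate was taken from the 30-min fluorescence change (525/598 nm).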
Tau fibril ThT: inhibitors of human tau fibril formation, thioflavin T binding; AID 1460; 270,000 compounds, 2.1% hits; P10636; recombinant tau K18 P301L, heparin-induced fibrillization, ThT fluorescence; Potency, µM (series often up to 57.4 µM), without a hit: at the top dose activity, negative = inhibition, most hits filed as inhibitors; also: nearly all actives have a fitted effect of over 55% in size
Target sequence (P10636 561-689 P618L limits assumed): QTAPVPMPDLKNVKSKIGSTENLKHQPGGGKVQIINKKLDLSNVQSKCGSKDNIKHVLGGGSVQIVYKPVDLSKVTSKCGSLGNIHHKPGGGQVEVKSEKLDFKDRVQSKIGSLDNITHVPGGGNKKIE
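Heparin-induced fibrillization of the P301L-mutant K18 repeat-domain fragment of human tau was followed by ThT binding in quantitative high-throughput format.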
Tau FP inhib: tau fibrillization inhibition (FP); 280,000 compounds, 0.39% hits; Potency, µM (top dose mostly 57.7 µM), for the others: at the top dose activity, negative = inhibition, usual class: inhibitors; K18 P301L tau heparin fibrillization, Alexa594 FP, 6 h; AID 1468; also: nearly all actives have a fitted effect of over 55% in size
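Quantitative HTS format: compounds meet 15 uM recombinant K18 P301L tau and Alexa 594-tau tracer in 100 mM sodium acetate pH 7; 20 uM heparin triggers fibrillization at 37 C over 6 hr; FP gives the signal.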
Tau fluor counter: counter-screen for tau fibril formation inhibitors | tau K18 P301L (four-repeat tau fragment) Alexa594 fluorescence, heparin fibrillization | Potency, µM (highest dose often 57.7 µM), inactives show at the top dose activity change, negative = decrease | 280,000 compounds, 0.93% hits | AID 1463; also: nearly all actives have a fitted effect of over 55% in size
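Human K18 P301L tau (15 uM unlabeled plus 0.24 uM Alexa 594-labeled, final) in 100 mM sodium acetate pH 7 was mixed with compound and 20 uM heparin and incubated 6 hr at 37 C.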
VDR inh: vitamin D3 receptor (human) inhibition. P11473. VDR-SRC2-3 peptide fluorescence polarization, 2 h. Potency, µM, inactives show max response, negative = inhibition, most hits filed as inhibitors. 400,000 compounds, 0.93% hits
Target sequence (P11473 whole entry, looked up): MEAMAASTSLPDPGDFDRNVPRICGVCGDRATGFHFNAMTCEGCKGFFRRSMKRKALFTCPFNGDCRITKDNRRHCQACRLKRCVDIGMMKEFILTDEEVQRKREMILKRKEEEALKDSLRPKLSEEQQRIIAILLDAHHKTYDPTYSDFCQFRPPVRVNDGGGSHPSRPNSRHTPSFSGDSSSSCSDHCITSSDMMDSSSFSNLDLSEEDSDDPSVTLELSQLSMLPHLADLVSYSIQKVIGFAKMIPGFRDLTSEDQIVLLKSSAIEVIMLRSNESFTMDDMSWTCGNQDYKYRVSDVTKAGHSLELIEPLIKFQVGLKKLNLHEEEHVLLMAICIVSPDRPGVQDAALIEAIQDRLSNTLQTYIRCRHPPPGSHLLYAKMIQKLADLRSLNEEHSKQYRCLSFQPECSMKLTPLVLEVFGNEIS
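Reagent solutions, kept cold and dark, are dispensed first; compounds are then pinned in at 23 nl, plates briefly spun, and incubated 2 h at ambient temperature. Inhibition of VDR–SRC2-3 peptide binding is read by fluorescence polarization.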
PLK1 PBD inh: inhibitors of human PLK1 polo-box domain binding; Plk1 PBD binding of FITC phosphopeptide, fluorescence polarization; P53350; 360,000 compounds, 2.8% hits; Potency, µM, for the others: max response, negative = inhibition, actives largely listed as inhibitors; also: series mostly up to about 57 µM; nearly all actives have a fitted effect of over 65% in size
Numbers without * were called inactive; u = inconclusive; x = no result shown; ! = not active in a repeat; [ ] = remark or other dose. Calls follow the shape of the dose curve; as a rule, active = well fitted curve in the direction sought with a large enough effect; inconclusive = small, poorly fitted or top-dose-only effect, or another doubt; inactive = no such curve, though single readings can be large; an effect the other way counts as inactive or inconclusive. Unless noted, % is scaled to controls: 0 for no effect and ±100 for the full control effect; potency is read from the fitted curve at half-maximal effect.

SMILES | Sfp PPTase inh | Tau fibril ThT | Tau FP inhib | Tau fluor counter | VDR inh | PLK1 PBD inh
CCOc1cc(/C=C2/C(=O)N(c3ccccc3)N=C2C)ccc1OC(=O)c1ccco1 | u | u | -5.9% | u | u | 1.5µM*
Cc1ccccc1-c1ccc2ncnc(N(C)Cc3ccco3)c2c1 | u | x | x | x | 31.6µM* | x
C=Cc1ccc(CN2CCCN(Cc3ccc(Cl)cc3)S2(=O)=O)cc1 | -1.3% | x | x | x | u | 15µM*
Cc1ccc(CNC(=O)CCCn2nc(C)c3c(C)n(-c4ccccc4)nc3c2=O)cc1 | -5.8% | -3.9% | 5.4% | 2.0% | -9.1% | u
Cn1c(-c2ccc(Br)o2)nc2ccccc21 | 39.8µM* | -0.1% | -1.1% | 10.3% | 3.7% | -10.1%
CCC(Sc1nc2ccccc2c2nc(CCn3c(C)nc4ccccc43)nn12)C(=O)Nc1ccc(F)cc1 (stereo not given) | x | -17.6% | -6.3% | -16.6% | -9.0% | x
CCc1nnc(N/N=C/c2ccccc2F)n1N | 50.1µM* | -13.7% | -1.2% | -1.3% | -6.9% | -0.7%
Cc1ccc(CNC(=O)CSc2ncn[nH]2)cc1 | 12.7% | x | x | x | 7.6% | 0.7%
Cc1cc(C)c(C(=O)CSc2nnc(N)s2)cc1C | 6.1% | -8.1% | 3.3% | -12.2% | u | 9.47µM*
c1c2c(cc3sc(N4CCOCC4)nc13)OCO2 | 35.5µM* | u | -0.2% | -15.6% | u | 26.7µM*
CN1CCN(CC#CCC(O)(c2ccccc2)c2ccccc2)CC1 | 5.6% | 7.4% | 7.2% | 13.0% | -7.4% | -16.3%
N#Cc1ccc(NC(=O)COCc2cc(-c3ccco3)on2)cc1 | x | -16.3% | -7.3% | -14.2% | 1.7% | x
O=C(N/N=C/c1ccc(-c2cccc(C(F)(F)F)c2)o1)c1ccccc1O | -19.5% | -15.4% | -10.8% | -19.9% | -8.7% | -11.8%
COc1ccccc1/C=N/NC(=O)c1ccc(-c2ccccc2)cc1 | -3.8% | u | -8.4% | -17.4% | 5.9% | 29.9µM*
CCCN1CCN(c2nnc(-n3cccc3C(=O)Nc3ccccc3C(F)(F)F)s2)CC1 | x | 9.4% | -5.7% | 0.7% | -6.6% | x
Cn1c(-c2ccc(Br)o2)nc2cc(Br)ccc21 | 39.8µM* | u | -1.4% | -6.0% | -20.2% | u
Nc1ccc(-c2nc3ccc(N)cc3[nH]2)cc1 | 2.2% | u | -0.7% | u | 34.3% | 1.5%
c1cc(-c2nsc(-c3ccncc3)n2)ccn1 | 44.7µM* | u | -3.0% | -14.2% | u | 18.9µM*
COc1cccc(Nc2nc(-c3ccccc3)c3cc(C)ccc3n2)c1 | x | u | -10.4% | u | -15.3% | x
N#C/C(=C\c1ccc(O)c(O)c1)C(=O)Nc1ccccc1 | -17.3% | 12.6µM* | 12.8% | u | 12.6µM*! | 5.4%
O=C(CCCN1C(=O)c2ccccc2C1=O)Nc1nccs1 | -7.8% | -0.7% | -1.9% | -2.2% | 10.1% | -14.0%
Cc1ccccc1C(=O)Nc1ccc2c(C#N)c3nc4ccccc4nc3n2c1 | 56.2µM* | 5.01µM* | -9.1% | u | -4.4% | -16.3%
CC(=O)Nc1ccc(NC(=O)C(NS(=O)(=O)c2ccc(Br)s2)c2ccccc2)cc1 (stereo not given) | x | -8.6% | -18.5% | -22.3% | -2.2% | x
CCN(CC)C(C)CN1c2ccccc2Sc2ccccc21 (stereo not given) | -17.3% | u | 11.2% | 20µM*[quencher] | u | x
C/C(=N\NC(=O)c1ccccc1)c1cc2cc([N+](=O)[O-])ccc2oc1=O | 13.3% | u | 5.7% | -14.7% | -2.6% | 23.8µM*
SMILES | Sfp PPTase inh | Tau fibril ThT | Tau FP inhib | Tau fluor counter | VDR inh | PLK1 PBD inh
COc1ccc(S(=O)(=O)N2CCC(C(=O)NCC(=O)Nc3c(C)cccc3C)CC2)cc1OC | x | x | x | x | -25.9% | -13.1%
O=C(O)c1cccc(N2C(=O)C3C4C=CC(C4=C(c4ccccc4)c4ccccc4)C3C2=O)c1 (stereo not given) | 35.5µM* | 8.6% | -9.6% | -6.0% | 1.1% | 29.9µM*
O=C1CC(c2ccccc2F)c2c(c3ccccc3[nH]c2=O)O1 (stereo not given) | -14.9% | x | -3.1% | 13.3% | -3.2% | -9.9%
CSc1ncc(Cl)c(C(=O)Nc2cccc(C)c2)n1 | -7.2% | -9.3% | -2.6% | -20.3% | 7.4% | -6.9%
O=S(=O)(O)c1ccc2c(c1)-c1nc-2nc2[nH]c(nc3nc(nc4[nH]c(n1)c1ccc(S(=O)(=O)O)cc41)-c1ccc(S(=O)(=O)O)cc1-3)c1ccc(S(=O)(=O)O)cc21 | u | x | x | x | 25.1µM* | x
CCN(CC)c1ccc2c(c1)CCCN2 | -6.5% | 25.1µM* | u | u | x | x
O=C1C(NS(=O)(=O)c2ccccc2)=C(N2CCN(c3ccc(F)cc3)CC2)C(=O)c2ccccc21 | 10.5% | 6.31µM* | -12.1% | 10µM*[quencher] | u | u
COc1ccc(Cl)cc1-n1c(=S)sc2c(=O)[nH]c(SCC(=O)C(C)(C)C)nc21 | -5.2% | x | x | x | u | u
COc1cc(/C=C2\CC/C(=C\c3ccc(OCCO)c(OC)c3)C2=O)ccc1OCCO | -16.3% | 14.1µM* | u | -26.5% | -3.6% | 1.7%
CCOC(=O)CSc1nc2c(sc3ccc([N+](=O)[O-])cc32)c(=O)n1Cc1ccco1 | 3.55µM* | -15.9% | 17.7% | -19.9% | -12.6% | 2.6%
CCOC(=O)c1c(C)c(C(=O)NCc2ccc(Cl)cc2)c(C)n1CC | x | -1.9% | -3.0% | -2.2% | 6.3% | x
O=C(NC1CCSC1=O)c1ccc(Oc2cccc(C(F)(F)F)c2)nc1 (stereo not given) | 16.1% | 5.8% | -1.1% | 4.0% | -7.2% | 21.2µM*
Cc1ccc(NC(=O)c2cn(-c3ccccc3)nc2-c2ccccc2)cc1 | x | -16.1% | -3.6% | -20.1% | 20.8% | x
COc1ccc(OC)c(C2=NS(=O)(=O)N(C)C(C(=O)Nc3ccc(F)cc3F)=C2)c1 | 6.3% | 1.0% | -12.5% | -1.4% | u | 29.9µM*
CC1(C)OC(c2ccccc2)=C/C(=C\C=N\NC(=O)c2ccncc2)O1 | 3.1% | 11.2µM* | u | u | 9.2% | 1.8%
Nc1ccc(-c2nc3ccc(-c4nc5ccccc5o4)cc3[nH]2)cc1 | 13.2% | 8.91µM* | 1.9% | 15.8µM*[quencher] | 29.9% | -2.0%
O=Cc1ccc(-c2nc3ccccc3s2)o1 | 2.0% | u | -8.8% | -2.3% | 4.6% | -2.5%
CCOc1ccc(Oc2nc(Nc3ccc(C)cc3)nc(N(C)C)n2)nn1 | -10.0% | -5.7% | 6.0% | -1.8% | -10.9% | 21.2µM*
COc1ccc(OC)c(/C=N/NC(=O)c2cc3c(OC)cc(OC)cc3[nH]2)c1 | 18.6% | 5.01µM* | u | 8.91µM*[quencher] | 3.3% | -0.2%
CCc1oc(C(=O)O)cc1COC | 7.8% | -1.1% | 6.2% | 0.5% | 5.6% | -19.6%
